CtBP-E1A blk – qHTS Assay for Inhibitors of the CtBP/E1A Interaction | CtBP / adenovirus E1A interaction (AlphaScreen) | AlphaScreen GST-E1A/His-CtBP binding, 1536-well; stronger effect = lower value | activity change, % (concentration not given with the values) | hit rate 0.49% among 340,000 | AID 651724, 2012; in the data active = activity change below about -65%; inconclusive = mostly about -30% to -63%; also: % is scaled to controls: 0 for no effect and ±100 for the full control effect
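Homogeneous bead-based format: GST-tagged E1A captured on glutathione donor beads, His-tagged CtBP on nickel acceptor beads; compounds precede bead addition by 2 h at 37 °C.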
HP1b binding inh – HTS for Inhibitors of HP1-beta Chromodomain Interactions with Methylated Histone Tails; AlphaScreen HP1-beta / biotin-H3K9me3 peptide binding; Potency, µM (titrated, usually from 114 µM), for inactives: top-dose activity change, negative = inhibition, hits mostly inhibitors; hit rate 0.56% among 390,000; AID 540317, 2011; also: potency is read from the fitted curve at half-maximal effect; nearly all actives have a fitted effect of over 70% in size
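Compound inhibition of the preformed complex between 50 nM HP1-beta and 50 nM biotinylated H3K9me3 peptide was read by AlphaScreen. Buffer was PBS pH 7.4 with 0.01% Tween-20. Incubations ran 30 min at room temperature, with 10 ug/mL donor/acceptor beads.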
BAZ2B block – qHTS Assay for Inhibitors of BAZ2B | Potency, µM (titrated, usually from 114 µM), inactives show at the highest dose activity change, negative = inhibition, usual class: inhibitors | AlphaScreen BAZ2B-H3K14Ac peptide displacement | hit rate 4.4% among 360,000; also: potency is read from the fitted curve at half-maximal effect; % is scaled to controls: 0 for no effect and ±100 for the full control effect; nearly all actives have a fitted effect of over 60% in size
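BAZ2B 50 nM plus b-H3(5-23)K14Ac 50 nM, PBS pH 7.4/0.01% Tween-20, 30 min RT; compound added (max 110 uM), 30 min RT; streptavidin donor/Ni-chelate acceptor beads 10 ug/mL final, 20 min dark; AlphaScreen read.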
JMJD2A Tudor – qHTS Assay for Inhibitors of JMJD2A-Tudor Domain. AlphaScreen JMJD2A-Tudor / H3K4me3 peptide binding. Potency, µM (series often up to 114 µM), for inactives: top-dose activity change, negative = inhibition, usual class: inhibitors. hit rate 4.4% among 390,000; also: potency is read from the fitted curve at half-maximal effect; % is scaled to controls: 0 for no effect and ±100 for the full control effect; nearly all actives have a fitted effect of over 50% in size
Six1-Eya2 inh – qHTS Assay for Inhibitors of the Six1/Eya2 Interaction | AlphaScreen GST-Six1/His-Eya2 binding, biochemical; stronger effect = lower value | Homeobox protein SIX1 (Homo sapiens) + Protein phosphatase EYA2 (Homo sapiens), … | hit rate 0.56% among 360,000 | AID 651725, 2012 | activity change, % (concentration not given with the values); in the data active = activity change below about -65%; inconclusive = mostly about -30% to -63%; also: % is scaled to controls: 0 for no effect and ±100 for the full control effect
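AlphaScreen with GST-Six1 and His-Eya2 (5X mix: 250 nM and 500 nM), glutathione donor and nickel acceptor beads; buffer 50 mM Tris pH 8.0, 300 mM NaCl, 1 mM TCEP; 1 h at 37 C in the dark.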
G9a inh – qHTS Assay for Inhibitors of Histone Lysine Methyltransferase G9a; hit rate 8.8% among 350,000; Potency, µM (titrated, usually from 102 µM), inactives show at the highest dose activity, negative = inhibition, usual class: inhibitors; G9a H3K9 monomethylation, AlphaScreen, 2 h; also: potency is read from the fitted curve at half-maximal effect; % is scaled to controls: 0 for no effect and ±100 for the full control effect; nearly all actives have a fitted effect of over 75% in size
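G9a (20 nM) was preincubated 15 min with compound, then reacted 2 h at room temperature with 500 nM biotin-H3K9 peptide and 20 µM SAM. Monomethyl-H3K9 detected by AlphaScreen using anti-H3K9me1 antibody.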
Active calls of the source: *; ? = inconclusive; · = no result given; [ ] = another dose, or the depositor's remark. Hits are enriched below; roughly 10% of the tested compounds scored in any of these assays. Unless noted, calls follow the shape of the dose curve; as a rule, active = well fitted inhibition curve with a large enough effect; inconclusive = small, poorly fitted or top-dose-only effect; inactive = no such curve, though single readings can be large or run the other way.

SMILES	CtBP-E1A blk	HP1b binding inh	BAZ2B block	JMJD2A Tudor	Six1-Eya2 inh	G9a inh
CCCC(=O)NC(c1ccc(OC)c(OC)c1)c1cc(Cl)c2cccnc2c1O (stereo not given)	-79*	37%	-11%	-21%	-72*	·
CCc1ccccc1NC(=O)c1cnc(N2CCCCC2)c2ccccc12	·	30%[57 µM]	7%	-1%	·	22%[59 µM]
CCN(c1ccccc1)S(=O)(=O)c1cc(NC(=O)CN2CCN(C)CC2)ccc1Cl	-5	?	·	0.89µM*	0	·
C=CCN(c1ccccc1)S(=O)(=O)c1cccc(C(=O)NNC(=O)c2ccccc2O)c1	-1	4%	-10%	89µM*	-12	31%
Brc1ccc2ncnc(Nc3ccc(N4CCOCC4)cc3)c2c1	?	-31%	45µM*	?	-23	-44%[12.7 µM]
Cc1ccc(S(=O)(=O)N2C(c3ccccc3)CC(=O)C3CN(S(=O)(=O)c4ccc(Cl)cc4)C(c4ccccc4)CC32)cc1 (stereo not given)	0	·	·	·	0	·
Cn1cccc1-c1cc(C(=O)N/N=C/c2cccc(O)c2)[nH]n1	16	?	45µM*	?	-27	45µM*
Nc1nc(=S)c2ncn(C3CCCCC3)c2[nH]1	-19	15%[57 µM]	·	?	?	·
Cc1ccc(/C=N/NC(=O)c2cc(-c3ccncc3)nc3ccccc23)o1	-19	27%	?	-34%	-8	45µM*
Cc1[nH]c2ccccc2c1CCNS(=O)(=O)c1ccc(S(N)(=O)=O)cc1	0	0%	-17%	?	-6	19%
O=C(COc1ccccc1[N+](=O)[O-])N1CCC(Cc2ccccc2)CC1	·	-21%	·	-5%[11.4 µM]	-3	?
N=C1N(c2ccccc2)C(=S)C(=Nc2ccccc2)N1c1ccccc1	1	45µM*	·	25µM*	-18	·
C/C=C/Cn1c(SCc2ccc(C)cc2)nc2c1c(=O)[nH]c(=O)n2C	15	-13%	-5%	-20%	-27	25µM*
Cn1c(C(=O)NCc2ccc(F)cc2)cc2cc(S(=O)(=O)N3CCCCC3)ccc21	·	29%[57 µM]	0%	-25%	·	5%[59 µM]
O=[N+]([O-])c1cccc(S(=O)(=O)Nc2nc3ccccc3nc2Nc2cccc(S(=O)(=O)N3CCCCC3)c2)c1	15	-11%	?	45µM*	2	40µM*
COc1cc(C2/C(=C(\O)c3ccc4c(c3)CC(C)O4)C(=O)C(=O)N2CCN2CCOCC2)cc(OC)c1OC (stereo not given)	-14	12%	-23%	?	17	71µM*
COC(=O)c1ccc(Cl)cc1NC(=O)/C=C/c1ccc(C)o1	1	12%	1%	-5%	4	?
COc1ccc(CNc2ccc(N3CCN(C(C)=O)CC3)cc2)cc1OC	·	30%	·	-17%	·	·
Cn1c(=O)c2[nH]c(-c3ccccc3)c(O)c2n(C)c1=O	-12	26%	11%	-7%	3	2.2µM*
Cc1ccc(N2C(=O)C3C(C2=O)N2CCCN2C3c2ccccc2)cc1C (stereo not given)	2	?	-21%	-15%	2	?
CC1(C(=O)NS(C)(=O)=O)CCN1C(=O)C/C=C/c1ccccc1 (stereo not given)	14	·	·	·	3	·
Cc1ccc(S(=O)(=O)N(CC(=O)Nc2c(C)cccc2C)c2cccc(Cl)c2)cc1	·	7%	-20%	-11%	·	-3%[59 µM]
O=C1CCN(CCc2ccccc2)CCN1[C@H](COc1ccccc1)c1ccccc1	-1	0%	?	?	-14	?
COCCCNC(=O)CCCn1c(=O)c2cccn2c2ccccc21	·	24%	-6%	-31%	·	-1%[59 µM]
O=C(NN1C(=O)c2ccccc2NC1c1ccco1)c1ccc([N+](=O)[O-])cc1 (stereo not given)	·	38%	-13%	-16%	0	10%
SMILES	CtBP-E1A blk	HP1b binding inh	BAZ2B block	JMJD2A Tudor	Six1-Eya2 inh	G9a inh
CC[C@@H](C)[C@H]1O[C@]2(CC[C@H]1C)C[C@@H]1C[C@@H](CC=C(C)[C@@H](O[C@H]3C[C@H](OC)[C@@H](O[C@H]4C[C@H](OC)[C@@H](O)[C@H](C)O4)[C@H](C)O3)[C@@H](C)C=CC=C3CO[C@@H]4[C@H](O)C(C)=C[C@@H](C(=O)O1)[C@]34O)O2	·	·	·	·	·	29%[59 µM]
C[N+]1(CC(=O)OCCCc2ccccc2)CCOCC1	-1	20%	45µM*	50µM*	6	71µM*
CCOC(=O)c1[nH]c2ccccc2c1NC(=S)Nc1cccc(C)c1C	-2	-13%	?	?	-2	45µM*
S=c1[nH]nc(-c2ccncc2)n1Cc1ccccc1	11	26%	·	7.9µM*	4	10µM*
Cc1ccc(N2C(SCC(=O)O)=NC(=Nc3cccc(C)c3)C23CCCC3)cc1	0	14µM*	20µM*	10µM*	-1	-46%
Cc1ccnc(NC(c2ccccn2)c2c(C)[nH]c3ccccc23)c1 (stereo not given)	3	?	-39%	56µM*	-6	?
CC(=O)Nc1ccc(NC(=S)NC(=O)c2ccc(C(C)(C)C)cc2)cc1	·	·	·	·	·	-49%[12.7 µM]
COc1ccc(C(c2nnnn2C2CCCC2)N2CCN(C3CCCC3)CC2)cc1OC (stereo not given)	3	15%	-34%	56µM*	-2	?
O=C(N=C1c2ccccc2CN1c1cccc(Cl)c1)c1cccnc1	15	50%	-8%	0%	1	50µM*
O=C(CCl)NC1CCCc2ccccc21 (stereo not given)	1	-11%	4%	50µM*	0	6%
O=C(CCN1C(=O)/C(=C/c2ccccc2)SC1=S)NNC(=O)c1ccncc1	-2	-12%	-4%	-32%	3	-6%
CC(=O)Nc1ccc(S(=O)(=O)N2C(C)CCCC2C)cc1 (stereo not given)	3	25%	-31%	-13%	-1	56µM*
O=[N+]([O-])c1cc2c(cc1CN1CCN(c3ccccc3F)CC1)OCO2	-16	9%	56µM*	-31%	-16	-19%[59 µM]
COc1ccc(N2CCN(CC(=O)Nc3nc4c(s3)CC(C)CC4)CC2)cc1 (stereo not given)	?	?	·	50µM*	?	10µM*
CC(C)Oc1ccc(C(=O)N(Cc2ccc(N(C)C)cc2)C2CCS(=O)(=O)C2)cc1 (stereo not given)	·	7%	-34%	-35%	·	?
Cn1cc(S(=O)(=O)Nc2ccc(F)c(Cl)c2)c(=O)n(C)c1=O	9	13%	-3%	-15%	3	19%
O=C1NC(c2ccco2)Nc2sc3c(c21)CCN(Cc1ccccc1)C3 (stereo not given)	-3	-13%	?	?	-6	28µM*
CCC/C(=N/Nc1ccc(Cl)cc1)c1cnnc(-c2ccccc2)n1	8	47%	·	-14%	-1	·
